# According to article PMC7862700, “An all-to-all approach to the identification of sequence-specific readers for epigenetic DNA modifications on cytosine”:
# Tests used:
# Test in all cases: DAPPL (digital affinity profiling via proximity ligation, sequencing); 10 mM Tris-HCl pH 7.5, 50 mM NaCl, 1 mM DTT, 4% glycerol, room temperature, 30 min; GST-TFs on glutathione beads, 16-mer random dsDNA library, 0.1% formaldehyde crosslink after washing; high values mean tight binding
# FEV = molecular target: T1, FEV (Homo sapiens, UniProt Q99581 1-238); conditions: protein: recombinant; tags: N-terminal GST; dsDNA, one strand shown
# T1 sequence: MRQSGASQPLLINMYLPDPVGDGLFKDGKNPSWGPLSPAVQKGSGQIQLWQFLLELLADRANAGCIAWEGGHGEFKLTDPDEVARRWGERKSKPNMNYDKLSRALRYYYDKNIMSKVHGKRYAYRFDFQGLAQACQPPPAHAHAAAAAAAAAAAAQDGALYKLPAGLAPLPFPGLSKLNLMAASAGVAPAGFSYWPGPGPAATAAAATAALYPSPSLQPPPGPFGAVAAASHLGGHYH
# Method in brief: (§1)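 Each value of binding signal is a hexamer's read frequency for a factor divided by the same hexamer's frequency in the tag-only sample. Barcoded, bead-captured GST fusions of human transcription factors made in yeast were pooled with that sample and incubated with 200 nmole of a random double-stranded 16-mer DNA library in Tris/NaCl/DTT/glycerol buffer at room temperature for 30 min. Washing, 0.1% formaldehyde crosslinking, proximity ligation, PCR and Illumina NextSeq500 sequencing followed.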
# ETV5 = ETV5 (Homo sapiens, UniProt P41161 1-510); conditions: protein: recombinant; tags: N-terminal GST; dsDNA, one strand shown
# Sequence of ETV5 (P41161 whole entry): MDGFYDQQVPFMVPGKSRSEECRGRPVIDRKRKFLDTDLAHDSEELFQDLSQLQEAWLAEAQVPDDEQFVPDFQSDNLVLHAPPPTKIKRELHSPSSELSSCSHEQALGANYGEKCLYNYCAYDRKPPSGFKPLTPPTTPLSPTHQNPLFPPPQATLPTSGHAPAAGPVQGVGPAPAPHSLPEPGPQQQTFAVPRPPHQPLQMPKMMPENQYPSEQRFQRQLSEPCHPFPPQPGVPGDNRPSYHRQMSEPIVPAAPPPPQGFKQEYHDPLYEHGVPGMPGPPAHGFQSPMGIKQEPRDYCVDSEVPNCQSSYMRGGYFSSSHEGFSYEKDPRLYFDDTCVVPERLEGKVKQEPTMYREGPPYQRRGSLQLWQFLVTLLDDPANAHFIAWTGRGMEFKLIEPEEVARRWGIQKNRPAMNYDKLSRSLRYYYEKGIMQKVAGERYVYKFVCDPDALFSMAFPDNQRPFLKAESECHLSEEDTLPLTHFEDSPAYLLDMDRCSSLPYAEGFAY
# Method in brief: as §1
# HSF1 = HSF1 (Homo sapiens, UniProt Q00613 1-529); conditions: protein: recombinant; tags: N-terminal GST; chain copies: 3; dsDNA, one strand shown
# Sequence of HSF1 (Q00613 whole entry): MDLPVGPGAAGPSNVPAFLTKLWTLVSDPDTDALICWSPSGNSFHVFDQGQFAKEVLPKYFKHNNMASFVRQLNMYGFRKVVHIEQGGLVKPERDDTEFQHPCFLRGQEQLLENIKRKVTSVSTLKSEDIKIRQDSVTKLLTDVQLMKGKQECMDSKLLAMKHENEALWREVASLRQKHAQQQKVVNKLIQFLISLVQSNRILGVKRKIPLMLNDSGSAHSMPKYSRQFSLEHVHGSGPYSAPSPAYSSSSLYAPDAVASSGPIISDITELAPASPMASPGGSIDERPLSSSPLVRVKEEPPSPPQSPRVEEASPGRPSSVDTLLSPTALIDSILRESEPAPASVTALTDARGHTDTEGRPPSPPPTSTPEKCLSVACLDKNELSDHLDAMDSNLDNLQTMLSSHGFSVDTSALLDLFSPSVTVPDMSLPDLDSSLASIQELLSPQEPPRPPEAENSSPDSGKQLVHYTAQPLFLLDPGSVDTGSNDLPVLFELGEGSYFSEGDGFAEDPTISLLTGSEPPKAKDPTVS
# Method in brief: as §1
# SPIC = molecular target: T2, SPIC (Homo sapiens, UniProt Q8N5J4 1-248); conditions: protein: recombinant; tags: N-terminal GST; dsDNA, one strand shown
# T2 sequence: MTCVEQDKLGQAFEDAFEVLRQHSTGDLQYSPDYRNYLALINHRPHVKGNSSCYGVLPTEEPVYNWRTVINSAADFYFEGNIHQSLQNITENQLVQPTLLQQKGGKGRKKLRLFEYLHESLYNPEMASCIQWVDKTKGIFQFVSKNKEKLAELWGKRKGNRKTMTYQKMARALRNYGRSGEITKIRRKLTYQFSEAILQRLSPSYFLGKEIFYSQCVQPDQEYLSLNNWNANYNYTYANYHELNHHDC
# Method in brief: as §1
# ELF4 = ELF4 (Homo sapiens, UniProt Q99607 1-663); conditions: protein: recombinant; tags: N-terminal GST; dsDNA, one strand shown
# Sequence of ELF4 (Q99607 whole entry): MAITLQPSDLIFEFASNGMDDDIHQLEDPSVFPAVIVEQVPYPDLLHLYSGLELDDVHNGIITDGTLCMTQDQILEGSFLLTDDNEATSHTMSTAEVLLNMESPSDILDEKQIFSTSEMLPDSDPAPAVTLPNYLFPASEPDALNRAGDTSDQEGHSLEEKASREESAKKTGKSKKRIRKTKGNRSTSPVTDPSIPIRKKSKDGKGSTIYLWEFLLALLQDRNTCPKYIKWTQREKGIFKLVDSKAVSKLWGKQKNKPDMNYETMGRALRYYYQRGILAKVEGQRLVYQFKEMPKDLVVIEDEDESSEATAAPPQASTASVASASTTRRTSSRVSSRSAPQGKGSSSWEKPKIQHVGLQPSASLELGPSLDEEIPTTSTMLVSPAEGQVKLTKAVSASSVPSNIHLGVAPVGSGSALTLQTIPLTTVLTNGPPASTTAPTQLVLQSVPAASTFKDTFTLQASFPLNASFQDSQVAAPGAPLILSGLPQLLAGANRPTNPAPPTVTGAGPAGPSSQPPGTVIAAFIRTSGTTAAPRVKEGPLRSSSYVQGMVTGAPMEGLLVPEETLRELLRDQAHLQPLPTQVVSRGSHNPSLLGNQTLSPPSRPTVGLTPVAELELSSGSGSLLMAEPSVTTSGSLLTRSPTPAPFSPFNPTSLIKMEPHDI
# Method in brief: as §1
# ELK4 = molecular target: T3, ELK4 (Homo sapiens, UniProt P28324-2 1-405); conditions: protein: recombinant; tags: N-terminal GST; dsDNA, one strand shown
# T3 sequence: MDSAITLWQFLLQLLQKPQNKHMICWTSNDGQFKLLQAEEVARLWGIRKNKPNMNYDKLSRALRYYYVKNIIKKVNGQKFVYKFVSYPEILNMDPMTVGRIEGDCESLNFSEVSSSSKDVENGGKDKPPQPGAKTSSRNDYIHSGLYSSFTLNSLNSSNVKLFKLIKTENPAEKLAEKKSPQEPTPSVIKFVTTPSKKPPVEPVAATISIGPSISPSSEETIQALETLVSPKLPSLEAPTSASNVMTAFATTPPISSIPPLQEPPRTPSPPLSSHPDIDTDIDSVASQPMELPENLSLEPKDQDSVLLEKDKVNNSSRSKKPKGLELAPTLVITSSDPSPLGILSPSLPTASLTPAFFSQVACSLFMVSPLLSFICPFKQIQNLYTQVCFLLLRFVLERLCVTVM
# Method in brief: as §1
# ETV2 = molecular target: T4, ETV2 (Homo sapiens, UniProt O00321 1-342); conditions: protein: recombinant; tags: N-terminal GST; dsDNA, one strand shown
# T4 sequence: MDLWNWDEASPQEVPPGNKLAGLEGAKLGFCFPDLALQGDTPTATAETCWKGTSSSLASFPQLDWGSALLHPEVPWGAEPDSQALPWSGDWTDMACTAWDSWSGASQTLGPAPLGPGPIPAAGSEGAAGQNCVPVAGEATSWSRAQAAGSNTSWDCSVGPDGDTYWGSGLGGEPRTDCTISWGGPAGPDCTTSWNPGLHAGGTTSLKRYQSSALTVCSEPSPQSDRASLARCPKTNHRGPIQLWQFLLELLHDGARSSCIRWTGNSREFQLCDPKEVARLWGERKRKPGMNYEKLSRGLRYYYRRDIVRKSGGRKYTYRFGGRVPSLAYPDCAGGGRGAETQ
# Method in brief: as §1
# ELF3 = molecular target: T5, ELF3 (Homo sapiens, UniProt P78545 1-371); conditions: protein: recombinant; tags: N-terminal GST; dsDNA, one strand shown
# T5 sequence: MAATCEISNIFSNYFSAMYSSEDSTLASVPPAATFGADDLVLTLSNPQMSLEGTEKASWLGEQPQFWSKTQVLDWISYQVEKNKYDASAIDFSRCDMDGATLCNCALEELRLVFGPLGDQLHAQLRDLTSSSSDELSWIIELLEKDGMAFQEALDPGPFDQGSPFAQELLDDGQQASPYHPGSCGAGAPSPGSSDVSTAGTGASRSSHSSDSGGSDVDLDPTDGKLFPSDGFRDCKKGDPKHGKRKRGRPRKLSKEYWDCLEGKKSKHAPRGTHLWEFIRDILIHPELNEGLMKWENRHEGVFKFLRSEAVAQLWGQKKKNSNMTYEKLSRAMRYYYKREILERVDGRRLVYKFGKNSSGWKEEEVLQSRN
# Method in brief: as §1
# CRX = CRX (Homo sapiens, UniProt O43186 1-299); conditions: protein: recombinant; tags: N-terminal GST; dsDNA, one strand shown
# Sequence of CRX (O43186 whole entry): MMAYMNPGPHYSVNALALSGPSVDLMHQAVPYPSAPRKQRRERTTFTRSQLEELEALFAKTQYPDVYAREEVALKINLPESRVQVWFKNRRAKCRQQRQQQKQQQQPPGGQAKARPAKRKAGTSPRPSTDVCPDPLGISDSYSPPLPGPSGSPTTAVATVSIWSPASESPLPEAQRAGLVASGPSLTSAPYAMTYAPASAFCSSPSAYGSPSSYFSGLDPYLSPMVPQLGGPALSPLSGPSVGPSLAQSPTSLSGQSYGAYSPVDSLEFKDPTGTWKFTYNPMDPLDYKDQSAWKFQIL
# Method in brief: as §1
# ETV1 = ETV1 (Homo sapiens, UniProt P50549 1-477); conditions: protein: recombinant; tags: N-terminal GST; dsDNA, one strand shown
# Sequence of ETV1 (P50549 whole entry): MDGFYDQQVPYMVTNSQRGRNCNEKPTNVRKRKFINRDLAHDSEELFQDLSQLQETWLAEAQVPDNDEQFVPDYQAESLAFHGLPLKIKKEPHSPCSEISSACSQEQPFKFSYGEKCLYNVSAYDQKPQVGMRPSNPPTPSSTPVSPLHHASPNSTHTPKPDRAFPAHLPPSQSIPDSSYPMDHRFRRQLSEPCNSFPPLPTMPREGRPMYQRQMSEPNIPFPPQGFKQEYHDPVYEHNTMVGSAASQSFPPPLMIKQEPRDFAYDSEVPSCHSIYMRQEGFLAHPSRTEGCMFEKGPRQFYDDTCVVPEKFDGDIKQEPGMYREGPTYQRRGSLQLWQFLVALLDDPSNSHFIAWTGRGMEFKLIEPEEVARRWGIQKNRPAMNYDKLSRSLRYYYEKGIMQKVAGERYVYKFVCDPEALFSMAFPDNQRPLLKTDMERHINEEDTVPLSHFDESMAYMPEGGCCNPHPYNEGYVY
# Method in brief: as §1
# ERF = molecular target: T6, ERF (Homo sapiens, UniProt P50548 1-548); conditions: protein: recombinant; tags: N-terminal GST; dsDNA, one strand shown
# T6 sequence: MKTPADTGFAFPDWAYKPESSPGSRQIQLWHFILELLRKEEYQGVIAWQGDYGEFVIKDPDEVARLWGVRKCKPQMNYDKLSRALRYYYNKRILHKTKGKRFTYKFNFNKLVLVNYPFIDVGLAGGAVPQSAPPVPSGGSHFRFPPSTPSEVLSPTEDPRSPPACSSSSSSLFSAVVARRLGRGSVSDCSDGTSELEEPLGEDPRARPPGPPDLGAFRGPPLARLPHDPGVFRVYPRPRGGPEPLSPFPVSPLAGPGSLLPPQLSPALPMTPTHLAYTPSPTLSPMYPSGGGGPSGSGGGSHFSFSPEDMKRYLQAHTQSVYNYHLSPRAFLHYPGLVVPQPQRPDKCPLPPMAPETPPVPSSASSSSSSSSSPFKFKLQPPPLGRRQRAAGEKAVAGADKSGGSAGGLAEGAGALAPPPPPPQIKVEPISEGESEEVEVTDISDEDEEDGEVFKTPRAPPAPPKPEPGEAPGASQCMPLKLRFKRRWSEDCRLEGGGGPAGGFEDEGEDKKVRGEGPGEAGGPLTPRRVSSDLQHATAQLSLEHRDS
# Method in brief: as §1
# ETV3L = molecular target: T7, ETV3L (Homo sapiens, UniProt Q6ZN32 1-361); conditions: protein: recombinant; tags: N-terminal GST; dsDNA, one strand shown
# T7 sequence: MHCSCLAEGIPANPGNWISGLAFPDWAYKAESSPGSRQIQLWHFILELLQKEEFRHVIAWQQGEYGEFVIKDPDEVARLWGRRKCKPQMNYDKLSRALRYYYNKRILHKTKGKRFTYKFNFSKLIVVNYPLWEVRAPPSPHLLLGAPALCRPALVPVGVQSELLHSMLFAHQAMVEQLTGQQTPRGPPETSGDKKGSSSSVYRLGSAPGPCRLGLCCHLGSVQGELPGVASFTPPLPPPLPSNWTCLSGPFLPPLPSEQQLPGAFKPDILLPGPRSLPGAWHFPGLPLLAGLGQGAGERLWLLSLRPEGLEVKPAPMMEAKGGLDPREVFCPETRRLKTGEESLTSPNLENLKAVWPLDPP
# Method in brief: as §1
# ETS2 = molecular target: T8, ETS2 (Homo sapiens, UniProt P15036 1-469); conditions: protein: recombinant; tags: N-terminal GST; dsDNA, one strand shown
# T8 sequence: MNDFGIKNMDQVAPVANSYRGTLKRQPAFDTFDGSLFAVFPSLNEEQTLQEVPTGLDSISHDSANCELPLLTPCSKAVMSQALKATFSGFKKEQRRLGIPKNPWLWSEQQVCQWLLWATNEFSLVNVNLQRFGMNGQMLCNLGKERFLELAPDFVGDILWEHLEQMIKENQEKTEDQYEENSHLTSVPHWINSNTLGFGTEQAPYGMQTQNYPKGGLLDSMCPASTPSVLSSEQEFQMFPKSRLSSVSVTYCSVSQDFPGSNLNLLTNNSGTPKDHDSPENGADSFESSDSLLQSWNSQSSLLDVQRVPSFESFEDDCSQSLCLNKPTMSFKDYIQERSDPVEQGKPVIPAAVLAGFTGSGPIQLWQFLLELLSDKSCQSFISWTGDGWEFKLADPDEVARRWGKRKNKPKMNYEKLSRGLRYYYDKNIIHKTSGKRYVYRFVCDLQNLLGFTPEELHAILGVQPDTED
# Method in brief: as §1
# SPDEF = molecular target: T9, SPDEF (Homo sapiens, UniProt O95238 1-335); conditions: protein: recombinant; tags: N-terminal GST; dsDNA, one strand shown
# T9 sequence: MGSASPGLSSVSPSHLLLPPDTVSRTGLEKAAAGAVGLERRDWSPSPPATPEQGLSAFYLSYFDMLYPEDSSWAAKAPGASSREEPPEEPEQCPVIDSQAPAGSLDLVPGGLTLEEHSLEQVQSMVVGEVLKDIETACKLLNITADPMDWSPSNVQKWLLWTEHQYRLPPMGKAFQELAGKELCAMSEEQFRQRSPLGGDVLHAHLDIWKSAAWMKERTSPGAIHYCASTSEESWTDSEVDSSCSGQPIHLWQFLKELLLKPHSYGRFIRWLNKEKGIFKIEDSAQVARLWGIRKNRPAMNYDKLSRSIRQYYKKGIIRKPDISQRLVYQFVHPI
# Method in brief: as §1
# ETV7 = molecular target: T10, ETV7 (Homo sapiens, UniProt Q9Y603 1-341); conditions: protein: recombinant; tags: N-terminal GST; dsDNA, one strand shown
# T10 sequence: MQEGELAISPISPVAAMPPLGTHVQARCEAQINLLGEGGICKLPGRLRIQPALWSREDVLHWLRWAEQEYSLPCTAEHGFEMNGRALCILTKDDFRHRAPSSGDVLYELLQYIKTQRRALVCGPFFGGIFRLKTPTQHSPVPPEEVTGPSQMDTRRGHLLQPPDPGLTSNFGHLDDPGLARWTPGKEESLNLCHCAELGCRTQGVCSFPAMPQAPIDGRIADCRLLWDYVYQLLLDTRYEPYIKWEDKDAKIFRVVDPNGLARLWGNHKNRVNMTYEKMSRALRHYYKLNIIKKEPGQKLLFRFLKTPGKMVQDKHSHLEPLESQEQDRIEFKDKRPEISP
# Method in brief: as §1
# ELF5 = molecular target: T11, ELF5 (Homo sapiens, UniProt Q9UKW6-2 1-255); conditions: protein: recombinant; tags: N-terminal GST; dsDNA, one strand shown
# T11 sequence: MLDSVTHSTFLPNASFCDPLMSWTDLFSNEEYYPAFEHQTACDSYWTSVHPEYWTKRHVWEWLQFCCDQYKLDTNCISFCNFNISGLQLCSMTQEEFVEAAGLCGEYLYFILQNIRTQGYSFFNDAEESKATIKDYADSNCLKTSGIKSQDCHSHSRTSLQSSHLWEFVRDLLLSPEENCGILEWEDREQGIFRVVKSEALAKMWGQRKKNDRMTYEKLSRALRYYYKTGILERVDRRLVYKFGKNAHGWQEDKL
# Method in brief: as §1
# ETV3 = molecular target: T12, ETV3 (Homo sapiens, UniProt P41162-2 1-143); conditions: protein: recombinant; tags: N-terminal GST; dsDNA, one strand shown
# T12 sequence: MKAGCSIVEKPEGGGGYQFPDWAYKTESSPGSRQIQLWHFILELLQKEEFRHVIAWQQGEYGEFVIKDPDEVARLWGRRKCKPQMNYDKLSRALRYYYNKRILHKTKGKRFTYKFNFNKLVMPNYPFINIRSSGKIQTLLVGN
# Method in brief: as §1
# ETV6 = ETV6 (Homo sapiens, UniProt P41212 1-452); conditions: protein: recombinant; tags: N-terminal GST; dsDNA, one strand shown
# Sequence of ETV6 (P41212 whole entry): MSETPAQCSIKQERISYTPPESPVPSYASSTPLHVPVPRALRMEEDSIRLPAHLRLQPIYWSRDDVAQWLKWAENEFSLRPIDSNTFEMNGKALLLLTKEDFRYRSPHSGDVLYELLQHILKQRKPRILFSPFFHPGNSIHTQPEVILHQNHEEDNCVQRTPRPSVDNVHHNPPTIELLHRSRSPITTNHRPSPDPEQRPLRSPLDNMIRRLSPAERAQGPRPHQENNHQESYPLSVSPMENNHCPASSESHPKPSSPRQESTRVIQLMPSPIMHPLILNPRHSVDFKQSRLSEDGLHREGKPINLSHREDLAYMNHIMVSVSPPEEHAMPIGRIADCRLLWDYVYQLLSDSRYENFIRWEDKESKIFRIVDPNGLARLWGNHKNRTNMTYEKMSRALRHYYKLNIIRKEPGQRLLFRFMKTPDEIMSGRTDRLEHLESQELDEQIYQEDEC
# Method in brief: as §1
sequence,measurement,setting,value
TGCTCT,binding signal,FEV,"1.37 fold enrichment (6-mer frequency, TF over GST control)"
same,binding signal,ETV5,"1.37 fold enrichment (6-mer frequency, TF over GST control)"
same,binding signal,HSF1,"1.3 fold enrichment (6-mer frequency, TF over GST control)"
same,binding signal,SPIC,"1.2 fold enrichment (6-mer frequency, TF over GST control)"
same,binding signal,ELF4,"1.36 fold enrichment (6-mer frequency, TF over GST control)"
same,binding signal,ELK4,"1.38 fold enrichment (6-mer frequency, TF over GST control)"
same,binding signal,ETV2,"1.47 fold enrichment (6-mer frequency, TF over GST control)"
same,binding signal,ELF3,"1.36 fold enrichment (6-mer frequency, TF over GST control)"
same,binding signal,CRX,"1.24 fold enrichment (6-mer frequency, TF over GST control)"
same,binding signal,ETV1,"1.33 fold enrichment (6-mer frequency, TF over GST control)"
same,binding signal,ERF,"1.35 fold enrichment (6-mer frequency, TF over GST control)"
same,binding signal,ETV3L,"1.37 fold enrichment (6-mer frequency, TF over GST control)"
same,binding signal,ETS2,"1.4 fold enrichment (6-mer frequency, TF over GST control)"
same,binding signal,SPDEF,"1.17 fold enrichment (6-mer frequency, TF over GST control)"
same,binding signal,ETV7,"1.24 fold enrichment (6-mer frequency, TF over GST control)"
same,binding signal,ELF5,"1.27 fold enrichment (6-mer frequency, TF over GST control)"
same,binding signal,ETV3,"1.29 fold enrichment (6-mer frequency, TF over GST control)"
same,binding signal,ETV6,"1.31 fold enrichment (6-mer frequency, TF over GST control)"
